# Experimental data taken from paper PMC12820563, “FoxP3 forms a head-to-head dimer in vivo and stabilizes its multimerization on adjacent microsatellites”.
# Whole data set: some 16,000 sequences, median “rpm ratio (pull-down/input)” near 0.94, cut for the highest 2% near 1.7. What follows is part of a selection rich in the highest values, with near analogues and random picks from the rest.
# Target: T1, MBP-FoxP1dN (Mus musculus, UniProt P58462 326-579)
# T1 sequence: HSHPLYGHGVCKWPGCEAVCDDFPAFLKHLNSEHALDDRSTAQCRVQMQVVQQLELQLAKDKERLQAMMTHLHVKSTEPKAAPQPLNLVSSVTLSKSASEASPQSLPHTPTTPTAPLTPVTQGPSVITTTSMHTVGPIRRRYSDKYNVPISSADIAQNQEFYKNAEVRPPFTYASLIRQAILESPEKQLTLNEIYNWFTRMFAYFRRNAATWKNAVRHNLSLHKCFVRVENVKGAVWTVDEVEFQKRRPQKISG
# Assay: PD-seq (MBP pull-down with sequencing); 20 mM Tris-HCl pH 7.5, 100 mM NaCl, 1.5 mM MgCl2, 0.4 uM protein, 0.1 uM dsDNA library, 30 min, room temperature, amylose pull-down; high values mean tight binding
# Conditions: protein: recombinant; tags: His6-MBP; chain copies: 2; dsDNA, one strand shown
# Method in brief: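 Binding is given as reads-per-million enrichment, pull-down over input, with replicates pooled. The bait was an N-terminus-lacking mouse FoxP3 or FoxP1 fragment with a His6-MBP tag, expressed in E. coli and used at 0.4 µM with 0.1 µM Klenow-filled degenerate double-stranded DNA library for 30 min at room temperature in Tris pH 7.5 buffer with NaCl and MgCl2. Amylose resin pull-down with three washes was followed by proteinase K release, PCR barcoding and Illumina sequencing.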
row,Sequence,binding signal
1,GATGATTGTTCTCCCAGCTGATGAATTCTATTCATCGAGTAAACAAATTTTCCTAATCTTTCTGTTCAAGCGCCATCTAC,0.915 RPM ratio (pull-down/input)
2,GATGATTGTTCTCCCAGCTGATGAATTACAGCAATCGAGTAAACAAATTTTCCTAATCTTTCTGTTCAAGCGCCATCTAC,1.28 RPM ratio (pull-down/input)
3,GATGATTGTTCTCCCAGCTGATGAATTGTTTCTTTCGAGTAAACAAATTTTCCTAATCTTTCTGTTCAAGCGCCATCTAC,1.58 RPM ratio (pull-down/input)
4,GATGATTGTTCTCCCAGCTGATGAATTGTATGACTCGAGTAAACAAATTTTCCTAATCTTTCTGTTCAAGCGCCATCTAC,0.974 RPM ratio (pull-down/input)
5,GATGATTGTTCTCCCAGCTGATGAATTATTGTGATCGAGTAAACAAATTTTCCTAATCTTTCTGTTCAAGCGCCATCTAC,1.76 RPM ratio (pull-down/input)
6,GATGATTGTTCTCCCAGCTGATGAATTCTGTTTTTCGAGTAAACAAATTTTCCTAATCTTTCTGTTCAAGCGCCATCTAC,1.99 RPM ratio (pull-down/input)
7,GATGATTGTTCTCCCAGCTGATGAATTCCCCGGATCGAGTAAACAAATTTTCCTAATCTTTCTGTTCAAGCGCCATCTAC,0.788 RPM ratio (pull-down/input)
8,GATGATTGTTCTCCCAGCTGATGAATTTGCCTCCTCGAGTAAACAAATTTTCCTAATCTTTCTGTTCAAGCGCCATCTAC,0.95 RPM ratio (pull-down/input)
9,GATGATTGTTCTCCCAGCTGATGAATTAACGCTGTCGAGTAAACAAATTTTCCTAATCTTTCTGTTCAAGCGCCATCTAC,0.97 RPM ratio (pull-down/input)
10,GATGATTGTTCTCCCAGCTGATGAATTAGACTTCTCGAGTAAACAAATTTTCCTAATCTTTCTGTTCAAGCGCCATCTAC,0.789 RPM ratio (pull-down/input)
11,GATGATTGTTCTCCCAGCTGATGAATTGATGACATCGAGTAAACAAATTTTCCTAATCTTTCTGTTCAAGCGCCATCTAC,1.34 RPM ratio (pull-down/input)
12,GATGATTGTTCTCCCAGCTGATGAATTTAGTGTTTCGAGTAAACAAATTTTCCTAATCTTTCTGTTCAAGCGCCATCTAC,1.15 RPM ratio (pull-down/input)
13,GATGATTGTTCTCCCAGCTGATGAATTCCCTACCTCGAGTAAACAAATTTTCCTAATCTTTCTGTTCAAGCGCCATCTAC,0.836 RPM ratio (pull-down/input)
14,GATGATTGTTCTCCCAGCTGATGAATTTGATTATTCGAGTAAACAAATTTTCCTAATCTTTCTGTTCAAGCGCCATCTAC,1.2 RPM ratio (pull-down/input)
15,GATGATTGTTCTCCCAGCTGATGAATTCTTTGTTTCGAGTAAACAAATTTTCCTAATCTTTCTGTTCAAGCGCCATCTAC,1.23 RPM ratio (pull-down/input)
16,GATGATTGTTCTCCCAGCTGATGAATTAGGTGGGTCGAGTAAACAAATTTTCCTAATCTTTCTGTTCAAGCGCCATCTAC,0.78 RPM ratio (pull-down/input)
17,GATGATTGTTCTCCCAGCTGATGAATTGCCGTGCTCGAGTAAACAAATTTTCCTAATCTTTCTGTTCAAGCGCCATCTAC,0.904 RPM ratio (pull-down/input)
18,GATGATTGTTCTCCCAGCTGATGAATTGTCGTTGTCGAGTAAACAAATTTTCCTAATCTTTCTGTTCAAGCGCCATCTAC,1.38 RPM ratio (pull-down/input)
19,GATGATTGTTCTCCCAGCTGATGAATTAGCACCGTCGAGTAAACAAATTTTCCTAATCTTTCTGTTCAAGCGCCATCTAC,0.962 RPM ratio (pull-down/input)
20,GATGATTGTTCTCCCAGCTGATGAATTTATTATCTCGAGTAAACAAATTTTCCTAATCTTTCTGTTCAAGCGCCATCTAC,1.41 RPM ratio (pull-down/input)
21,GATGATTGTTCTCCCAGCTGATGAATTTGGTTGGTCGAGTAAACAAATTTTCCTAATCTTTCTGTTCAAGCGCCATCTAC,0.868 RPM ratio (pull-down/input)

row,Sequence,binding signal
1,GATGATTGTTCTCCCAGCTGATGAATTTTACACATCGAGTAAACAAATTTTCCTAATCTTTCTGTTCAAGCGCCATCTAC,1.11 RPM ratio (pull-down/input)
2,GATGATTGTTCTCCCAGCTGATGAATTGAGTCAATCGAGTAAACAAATTTTCCTAATCTTTCTGTTCAAGCGCCATCTAC,1.01 RPM ratio (pull-down/input)
3,GATGATTGTTCTCCCAGCTGATGAATTGTTAGTTTCGAGTAAACAAATTTTCCTAATCTTTCTGTTCAAGCGCCATCTAC,1.7 RPM ratio (pull-down/input)
4,GATGATTGTTCTCCCAGCTGATGAATTTGCTATGTCGAGTAAACAAATTTTCCTAATCTTTCTGTTCAAGCGCCATCTAC,1.06 RPM ratio (pull-down/input)
5,GATGATTGTTCTCCCAGCTGATGAATTATCTAAATCGAGTAAACAAATTTTCCTAATCTTTCTGTTCAAGCGCCATCTAC,1.18 RPM ratio (pull-down/input)
6,GATGATTGTTCTCCCAGCTGATGAATTTGCATCTTCGAGTAAACAAATTTTCCTAATCTTTCTGTTCAAGCGCCATCTAC,1.89 RPM ratio (pull-down/input)
7,GATGATTGTTCTCCCAGCTGATGAATTAAGCGCATCGAGTAAACAAATTTTCCTAATCTTTCTGTTCAAGCGCCATCTAC,1.27 RPM ratio (pull-down/input)
8,GATGATTGTTCTCCCAGCTGATGAATTTCTTTTGTCGAGTAAACAAATTTTCCTAATCTTTCTGTTCAAGCGCCATCTAC,0.952 RPM ratio (pull-down/input)
9,GATGATTGTTCTCCCAGCTGATGAATTAGAAAGGTCGAGTAAACAAATTTTCCTAATCTTTCTGTTCAAGCGCCATCTAC,0.826 RPM ratio (pull-down/input)
10,GATGATTGTTCTCCCAGCTGATGAATTTATTGTTTCGAGTAAACAAATTTTCCTAATCTTTCTGTTCAAGCGCCATCTAC,2.09 RPM ratio (pull-down/input)
11,GATGATTGTTCTCCCAGCTGATGAATTGAGCAGATCGAGTAAACAAATTTTCCTAATCTTTCTGTTCAAGCGCCATCTAC,0.835 RPM ratio (pull-down/input)
12,GATGATTGTTCTCCCAGCTGATGAATTTTGTTTCTCGAGTAAACAAATTTTCCTAATCTTTCTGTTCAAGCGCCATCTAC,1.71 RPM ratio (pull-down/input)
13,GATGATTGTTCTCCCAGCTGATGAATTTATTGTATCGAGTAAACAAATTTTCCTAATCTTTCTGTTCAAGCGCCATCTAC,1.6 RPM ratio (pull-down/input)
14,GATGATTGTTCTCCCAGCTGATGAATTAGTGTTTTCGAGTAAACAAATTTTCCTAATCTTTCTGTTCAAGCGCCATCTAC,2.42 RPM ratio (pull-down/input)
15,GATGATTGTTCTCCCAGCTGATGAATTGTAAATATCGAGTAAACAAATTTTCCTAATCTTTCTGTTCAAGCGCCATCTAC,2.72 RPM ratio (pull-down/input)
16,GATGATTGTTCTCCCAGCTGATGAATTAGTGCAGTCGAGTAAACAAATTTTCCTAATCTTTCTGTTCAAGCGCCATCTAC,0.937 RPM ratio (pull-down/input)
17,GATGATTGTTCTCCCAGCTGATGAATTACCAGGTTCGAGTAAACAAATTTTCCTAATCTTTCTGTTCAAGCGCCATCTAC,0.873 RPM ratio (pull-down/input)
18,GATGATTGTTCTCCCAGCTGATGAATTCTGTTTATCGAGTAAACAAATTTTCCTAATCTTTCTGTTCAAGCGCCATCTAC,2.76 RPM ratio (pull-down/input)
19,GATGATTGTTCTCCCAGCTGATGAATTTCTGACATCGAGTAAACAAATTTTCCTAATCTTTCTGTTCAAGCGCCATCTAC,0.96 RPM ratio (pull-down/input)
20,GATGATTGTTCTCCCAGCTGATGAATTGGCCTTCTCGAGTAAACAAATTTTCCTAATCTTTCTGTTCAAGCGCCATCTAC,0.772 RPM ratio (pull-down/input)
21,GATGATTGTTCTCCCAGCTGATGAATTCGAGTTATCGAGTAAACAAATTTTCCTAATCTTTCTGTTCAAGCGCCATCTAC,0.96 RPM ratio (pull-down/input)

row,Sequence,binding signal
1,GATGATTGTTCTCCCAGCTGATGAATTTGTTTGGTCGAGTAAACAAATTTTCCTAATCTTTCTGTTCAAGCGCCATCTAC,2.1 RPM ratio (pull-down/input)
2,GATGATTGTTCTCCCAGCTGATGAATTTGTAACATCGAGTAAACAAATTTTCCTAATCTTTCTGTTCAAGCGCCATCTAC,1.45 RPM ratio (pull-down/input)
3,GATGATTGTTCTCCCAGCTGATGAATTGTTGATTTCGAGTAAACAAATTTTCCTAATCTTTCTGTTCAAGCGCCATCTAC,2.42 RPM ratio (pull-down/input)
4,GATGATTGTTCTCCCAGCTGATGAATTTTCTGGCTCGAGTAAACAAATTTTCCTAATCTTTCTGTTCAAGCGCCATCTAC,0.777 RPM ratio (pull-down/input)
5,GATGATTGTTCTCCCAGCTGATGAATTAGACCTTTCGAGTAAACAAATTTTCCTAATCTTTCTGTTCAAGCGCCATCTAC,0.881 RPM ratio (pull-down/input)
6,GATGATTGTTCTCCCAGCTGATGAATTATTATGTTCGAGTAAACAAATTTTCCTAATCTTTCTGTTCAAGCGCCATCTAC,1.69 RPM ratio (pull-down/input)
7,GATGATTGTTCTCCCAGCTGATGAATTCCCGATGTCGAGTAAACAAATTTTCCTAATCTTTCTGTTCAAGCGCCATCTAC,0.877 RPM ratio (pull-down/input)
8,GATGATTGTTCTCCCAGCTGATGAATTGATAGCTTCGAGTAAACAAATTTTCCTAATCTTTCTGTTCAAGCGCCATCTAC,0.923 RPM ratio (pull-down/input)
9,GATGATTGTTCTCCCAGCTGATGAATTGTTATCCTCGAGTAAACAAATTTTCCTAATCTTTCTGTTCAAGCGCCATCTAC,1.55 RPM ratio (pull-down/input)
10,GATGATTGTTCTCCCAGCTGATGAATTCTCTGTATCGAGTAAACAAATTTTCCTAATCTTTCTGTTCAAGCGCCATCTAC,0.938 RPM ratio (pull-down/input)
11,GATGATTGTTCTCCCAGCTGATGAATTATTTGTTTCGAGTAAACAAATTTTCCTAATCTTTCTGTTCAAGCGCCATCTAC,2.21 RPM ratio (pull-down/input)
12,GATGATTGTTCTCCCAGCTGATGAATTCTATACATCGAGTAAACAAATTTTCCTAATCTTTCTGTTCAAGCGCCATCTAC,1.08 RPM ratio (pull-down/input)
13,GATGATTGTTCTCCCAGCTGATGAATTGACTTCTTCGAGTAAACAAATTTTCCTAATCTTTCTGTTCAAGCGCCATCTAC,0.996 RPM ratio (pull-down/input)
14,GATGATTGTTCTCCCAGCTGATGAATTAGATTGCTCGAGTAAACAAATTTTCCTAATCTTTCTGTTCAAGCGCCATCTAC,0.987 RPM ratio (pull-down/input)
15,GATGATTGTTCTCCCAGCTGATGAATTATCTGAATCGAGTAAACAAATTTTCCTAATCTTTCTGTTCAAGCGCCATCTAC,0.99 RPM ratio (pull-down/input)
16,GATGATTGTTCTCCCAGCTGATGAATTGTCTTATTCGAGTAAACAAATTTTCCTAATCTTTCTGTTCAAGCGCCATCTAC,1.18 RPM ratio (pull-down/input)
17,GATGATTGTTCTCCCAGCTGATGAATTTGCAATATCGAGTAAACAAATTTTCCTAATCTTTCTGTTCAAGCGCCATCTAC,1.34 RPM ratio (pull-down/input)
18,GATGATTGTTCTCCCAGCTGATGAATTAGCATAGTCGAGTAAACAAATTTTCCTAATCTTTCTGTTCAAGCGCCATCTAC,0.88 RPM ratio (pull-down/input)
19,GATGATTGTTCTCCCAGCTGATGAATTATCTTTATCGAGTAAACAAATTTTCCTAATCTTTCTGTTCAAGCGCCATCTAC,1.09 RPM ratio (pull-down/input)
20,GATGATTGTTCTCCCAGCTGATGAATTATGACAATCGAGTAAACAAATTTTCCTAATCTTTCTGTTCAAGCGCCATCTAC,1.38 RPM ratio (pull-down/input)
21,GATGATTGTTCTCCCAGCTGATGAATTATATCTGTCGAGTAAACAAATTTTCCTAATCTTTCTGTTCAAGCGCCATCTAC,1.08 RPM ratio (pull-down/input)
